ChEMBL document CHEMBL1961873, “Compounds: GSK PKIS; Assays: Nanosyn kinase panel” (2012)

Columns and labels:
[1] = target: Tyrosine-protein kinase receptor UFO (Homo sapiens) (UniProt P30530); conditions: at 1 µM
[2] = target: Tyrosine-protein kinase Blk (Homo sapiens) (UniProt P51451); conditions: at 0.1 µM
[3] = target: Tyrosine-protein kinase Blk (Homo sapiens) (UniProt P51451); conditions: at 1 µM
[4] = target: T1, Cytoplasmic tyrosine-protein kinase BMX (Homo sapiens) (UniProt P51813); conditions: at 0.1 µM
T1 sequence (whole entry): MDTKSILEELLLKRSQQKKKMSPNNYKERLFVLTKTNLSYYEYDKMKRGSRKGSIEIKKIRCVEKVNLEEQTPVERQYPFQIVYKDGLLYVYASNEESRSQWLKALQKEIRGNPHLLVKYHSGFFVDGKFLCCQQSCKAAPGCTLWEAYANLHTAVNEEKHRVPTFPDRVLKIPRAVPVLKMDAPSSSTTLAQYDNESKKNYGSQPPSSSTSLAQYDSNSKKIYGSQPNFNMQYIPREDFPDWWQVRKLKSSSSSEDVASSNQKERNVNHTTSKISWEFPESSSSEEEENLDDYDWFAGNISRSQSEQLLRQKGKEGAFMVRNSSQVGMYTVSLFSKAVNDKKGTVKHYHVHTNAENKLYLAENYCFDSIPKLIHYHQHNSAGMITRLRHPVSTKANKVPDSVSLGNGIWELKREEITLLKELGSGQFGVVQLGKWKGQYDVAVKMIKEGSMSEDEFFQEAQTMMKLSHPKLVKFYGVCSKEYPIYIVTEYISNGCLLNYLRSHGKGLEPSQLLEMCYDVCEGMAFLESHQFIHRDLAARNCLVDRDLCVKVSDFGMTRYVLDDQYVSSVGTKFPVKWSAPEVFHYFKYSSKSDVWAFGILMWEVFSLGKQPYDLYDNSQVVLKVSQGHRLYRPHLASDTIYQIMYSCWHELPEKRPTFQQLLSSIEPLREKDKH

[5] = target: T1, Cytoplasmic tyrosine-protein kinase BMX (Homo sapiens); conditions: at 1 µM
[6] = target: Protein-tyrosine kinase 6 (Homo sapiens) (UniProt Q13882); conditions: at 0.1 µM
Protein-tyrosine kinase 6 (Homo sapiens), sequence (Q13882 whole entry, looked up): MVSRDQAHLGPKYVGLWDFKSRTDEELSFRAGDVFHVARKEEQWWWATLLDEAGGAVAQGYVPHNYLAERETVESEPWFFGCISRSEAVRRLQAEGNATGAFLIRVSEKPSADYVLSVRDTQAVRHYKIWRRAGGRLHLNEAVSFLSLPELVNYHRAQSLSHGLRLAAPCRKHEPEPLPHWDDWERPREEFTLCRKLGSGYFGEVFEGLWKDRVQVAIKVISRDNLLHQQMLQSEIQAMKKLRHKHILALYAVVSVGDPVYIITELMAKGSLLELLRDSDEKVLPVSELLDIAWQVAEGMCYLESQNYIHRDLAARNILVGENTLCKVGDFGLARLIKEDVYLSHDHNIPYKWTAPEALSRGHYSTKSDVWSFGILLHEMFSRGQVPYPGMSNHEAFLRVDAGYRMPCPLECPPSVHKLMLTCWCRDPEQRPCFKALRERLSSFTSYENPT

[7] = target: Protein-tyrosine kinase 6 (Homo sapiens) (UniProt Q13882); conditions: at 1 µM
[8] = target: Tyrosine-protein kinase BTK (Homo sapiens) (UniProt Q06187); conditions: at 0.1 µM
Tyrosine-protein kinase BTK (Homo sapiens), sequence (Q06187 whole entry): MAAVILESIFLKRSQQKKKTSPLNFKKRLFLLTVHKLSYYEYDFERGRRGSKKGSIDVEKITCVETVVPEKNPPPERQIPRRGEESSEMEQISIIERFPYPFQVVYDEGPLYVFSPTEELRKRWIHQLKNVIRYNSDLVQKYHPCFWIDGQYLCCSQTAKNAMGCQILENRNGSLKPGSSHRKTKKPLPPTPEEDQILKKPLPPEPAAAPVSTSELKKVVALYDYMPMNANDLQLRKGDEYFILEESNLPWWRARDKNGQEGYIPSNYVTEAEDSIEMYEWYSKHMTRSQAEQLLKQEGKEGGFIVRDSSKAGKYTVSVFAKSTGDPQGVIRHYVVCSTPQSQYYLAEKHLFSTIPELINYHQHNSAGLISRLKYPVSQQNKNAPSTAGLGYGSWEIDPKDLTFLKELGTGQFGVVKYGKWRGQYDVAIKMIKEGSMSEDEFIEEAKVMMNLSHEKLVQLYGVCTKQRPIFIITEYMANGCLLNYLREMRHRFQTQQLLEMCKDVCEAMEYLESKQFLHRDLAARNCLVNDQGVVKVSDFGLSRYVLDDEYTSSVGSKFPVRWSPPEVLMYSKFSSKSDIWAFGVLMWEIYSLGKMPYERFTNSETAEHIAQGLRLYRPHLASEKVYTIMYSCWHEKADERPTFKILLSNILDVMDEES

[9] = target: Tyrosine-protein kinase BTK (Homo sapiens) (UniProt Q06187); conditions: at 1 µM
[10] = target: Tyrosine-protein kinase CSK (Homo sapiens) (UniProt P41240); conditions: at 0.1 µM;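 note: value given is the averaged percent inhibition of CSK kinase activity, from the GSK PKIS kinase inhibitor set screening panel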
Tyrosine-protein kinase CSK (Homo sapiens), sequence (P41240 2-450 limits assumed): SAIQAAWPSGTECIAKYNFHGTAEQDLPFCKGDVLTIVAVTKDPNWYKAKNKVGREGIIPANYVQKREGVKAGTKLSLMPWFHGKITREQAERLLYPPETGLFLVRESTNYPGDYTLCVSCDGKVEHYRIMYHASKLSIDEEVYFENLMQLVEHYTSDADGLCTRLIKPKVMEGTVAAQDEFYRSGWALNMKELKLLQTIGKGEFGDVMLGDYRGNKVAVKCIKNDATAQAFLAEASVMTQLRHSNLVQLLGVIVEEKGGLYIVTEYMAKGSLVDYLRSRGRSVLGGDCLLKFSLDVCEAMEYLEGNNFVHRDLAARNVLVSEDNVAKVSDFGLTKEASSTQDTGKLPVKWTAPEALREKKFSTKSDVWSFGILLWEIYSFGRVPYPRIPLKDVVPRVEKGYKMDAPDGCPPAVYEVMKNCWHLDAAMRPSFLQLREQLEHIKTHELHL

Tyrosine-protein kinase Blk (Homo sapiens), sequence (P51451 2-505 limits assumed): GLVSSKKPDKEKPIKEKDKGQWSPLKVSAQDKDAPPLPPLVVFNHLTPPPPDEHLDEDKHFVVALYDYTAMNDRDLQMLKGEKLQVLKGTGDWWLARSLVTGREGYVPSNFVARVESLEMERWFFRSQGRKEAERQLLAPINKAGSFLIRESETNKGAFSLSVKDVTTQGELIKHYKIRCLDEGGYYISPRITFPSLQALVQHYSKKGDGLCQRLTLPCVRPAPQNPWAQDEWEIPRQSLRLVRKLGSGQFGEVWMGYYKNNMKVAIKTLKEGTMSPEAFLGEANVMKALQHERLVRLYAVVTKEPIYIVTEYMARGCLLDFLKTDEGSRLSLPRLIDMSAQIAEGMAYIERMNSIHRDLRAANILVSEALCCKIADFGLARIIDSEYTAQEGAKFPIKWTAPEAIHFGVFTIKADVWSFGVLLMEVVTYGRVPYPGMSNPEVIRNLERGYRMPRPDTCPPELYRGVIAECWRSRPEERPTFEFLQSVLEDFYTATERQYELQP
Tyrosine-protein kinase receptor UFO (Homo sapiens), sequence (P30530 whole entry): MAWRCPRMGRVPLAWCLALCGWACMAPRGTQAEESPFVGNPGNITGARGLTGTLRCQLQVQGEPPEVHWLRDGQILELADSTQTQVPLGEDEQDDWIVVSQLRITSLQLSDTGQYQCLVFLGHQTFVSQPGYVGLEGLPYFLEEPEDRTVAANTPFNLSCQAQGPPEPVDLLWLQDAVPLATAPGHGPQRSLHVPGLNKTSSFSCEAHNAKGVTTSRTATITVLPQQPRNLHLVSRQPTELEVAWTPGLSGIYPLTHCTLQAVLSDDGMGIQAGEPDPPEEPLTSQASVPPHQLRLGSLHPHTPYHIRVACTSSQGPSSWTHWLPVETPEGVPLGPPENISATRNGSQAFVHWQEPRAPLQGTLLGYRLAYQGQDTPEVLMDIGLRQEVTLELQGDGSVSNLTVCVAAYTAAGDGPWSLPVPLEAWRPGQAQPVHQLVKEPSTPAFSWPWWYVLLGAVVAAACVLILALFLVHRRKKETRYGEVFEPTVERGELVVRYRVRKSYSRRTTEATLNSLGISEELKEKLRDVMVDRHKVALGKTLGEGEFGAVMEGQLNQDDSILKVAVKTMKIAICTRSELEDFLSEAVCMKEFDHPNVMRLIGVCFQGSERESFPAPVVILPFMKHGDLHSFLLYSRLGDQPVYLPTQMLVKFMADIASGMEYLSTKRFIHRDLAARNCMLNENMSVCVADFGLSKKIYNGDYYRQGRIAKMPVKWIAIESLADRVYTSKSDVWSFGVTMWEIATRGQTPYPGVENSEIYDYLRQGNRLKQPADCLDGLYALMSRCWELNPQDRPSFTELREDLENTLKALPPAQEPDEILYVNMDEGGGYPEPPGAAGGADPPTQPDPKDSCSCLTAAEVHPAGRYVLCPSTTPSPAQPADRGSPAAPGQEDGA

Row | SMILES | inhibition [1] [%] | inhibition [2] [%] | inhibition [3] [%] | inhibition [4] [%] | inhibition [5] [%] | inhibition [6] [%] | inhibition [7] [%] | inhibition [8] [%] | inhibition [9] [%] | inhibition [10] [%]
1 | CCn1c(-c2nonc2N)nc2c(N3CCCC3)nccc21 | 4.04 | -1.15 | -2.43 | -2.04 | -1.4 | -1.28 | -2.02 | 0.03 | -1.53 | -7.4
2 | COc1ccc(-c2ccncc2)cc1C(N)=O | -7.29 | 3.55 | 3.47 | 3.29 | 5.58 | 3.09 | 3.57 | -1.01 | -0.13 | 2.75
3 | NS(=O)(=O)c1cccc(-c2ccc3c(NC(=O)C4CC4)n[nH]c3c2)c1 | 2.37 | -0.75 | 0.74 | -2.14 | 0.66 | -2.66 | 0.49 | -0.13 | -1.52 | -7.29
4 | O=C1NC(=O)C(c2cccc(Cl)c2)=C1Nc1ccc(O)c(Cl)c1 | -0.83 | 0.13 | 5.96 | 4.05 | 1.46 | -2.09 | -2.04 | -0.33 | 1.57 | 0.82
5 | CCn1c(-c2nonc2N)nc2c(C#CC(C)(C)O)nc(OC[C@@H](N)c3ccccc3)cc21 | 3.03 | 0.59 | 0.29 | -0.32 | 0.02 | 0.79 | -0.34 | -0.1 | 1.72 | -1.24
6 | O=C1NC(=O)C(c2ccc(Cl)cc2)=C1Nc1ccc(Cl)c(C(=O)O)c1 | 7.43 | -0.2 | -2.5 | -4.08 | -3.08 | 0.06 | -1.29 | -0.05 | 0.05 | -3.37
7 | CC1=C(C(=O)Nc2ccc3[nH]ncc3c2)C(c2ccc3ccccc3c2)CC(=O)N1 (centres undefined) | -3.18 | 13.4 | 58.5 | -1.63 | 3.91 | 3.76 | 6.55 | 0.23 | 11.4 | 4.44
8 | CCn1c(-c2nonc2N)nc2c(C#CC(C)(C)O)nc(CN3CCCC3)cc21 | 1.53 | -0.49 | 0.66 | 2.82 | -1.55 | -2.67 | -1.74 | -1.44 | -1.15 | -0.07
9 | COc1ccc(COc2ccc(Cc3cnc(N)nc3N)cc2OC)cc1 | 8.25 | 0.45 | 0.47 | 0.39 | 2.06 | -1.66 | -1.6 | 0.23 | 3.61 | 0.54
10 | c1cnn2ncc(-c3ccnc(Nc4ccc5c(c4)OCCO5)n3)c2c1 | 10.1 | 3.13 | 9.58 | 1.58 | 14.5 | 6.27 | 13.7 | 1.69 | 3.99 | 4.46
11 | COc1cc2ncn(-c3cc(O[C@@H](C)c4ccccc4Cl)c(C(N)=O)s3)c2cc1OC | -5.82 | 11.1 | 51.2 | 2.71 | 6.64 | -0.13 | 7.91 | -0.58 | 1.4 | 1.7
12 | COc1cc2ncn(-c3cc(O[C@H](C)c4ccccc4Cl)c(C(N)=O)s3)c2cc1OC | 8.37 | 5.28 | 23.4 | 2.09 | 9.76 | -0.56 | 3.6 | 1.78 | 6.48 | 4.29
13 | NC(=O)c1cccc(Nc2nccc(Nc3cccc4[nH]ncc34)n2)c1 | 7.82 | 9.56 | 66.3 | 21.6 | 73.8 | 68.6 | 99.7 | 3.23 | 19.9 | -2.2
14 | Fc1cccc(COc2ccc(Nc3ncnc4cc(-c5ccc[nH]5)sc34)cc2Cl)c1 | -0.12 | -2.62 | 0.69 | 2.13 | 1.82 | 1.55 | 6.36 | -5.43 | -4.27 | 2.68
15 | O=C(Nc1n[nH]c2nc(-c3ccco3)c(Br)cc12)C1CC1 | -1.16 | 3.07 | 20.5 | 7.33 | 4.58 | 6.01 | 3.67 | -0.13 | 4.11 | 6.94
16 | Cc1ccc(C(=O)NC2CCCCC2)cc1-c1ccc(C(=O)NCC2CC2)cc1 | 3.11 | 2.04 | 3.76 | 2.45 | 4.53 | 1.79 | 3.75 | 1.78 | 3.37 | 2.72
17 | Cc1nn(C)c2cc(N(C)c3ccnc(Nc4cccc(S(N)(=O)=O)c4)n3)ccc12 | -1.13 | 5.53 | 46.8 | 8.2 | 35.1 | 10.8 | 52 | -0.96 | 6.74 | 5.24

Row | SMILES | inhibition [1] [%] | inhibition [2] [%] | inhibition [3] [%] | inhibition [4] [%] | inhibition [5] [%] | inhibition [6] [%] | inhibition [7] [%] | inhibition [8] [%] | inhibition [9] [%] | inhibition [10] [%]
18 | COc1cccc(-n2ncc3c(N/N=C/c4cccc(F)c4)ncnc32)c1 | 1.49 | -0.8 | 17.9 | 16.8 | 13.8 | -0.23 | 5.33 | -5.62 | -4.52 | 1.19
19 | Fc1cccc(COc2ccc(Nc3ncnc4sc(-c5cccs5)cc34)cc2Cl)c1 | 1.51 | 1.15 | 3.35 | 1.58 | 4.35 | -1.94 | 2.02 | -0.95 | -0.95 | 2.73
20 | CS(=O)(=O)CCNCc1nc(-c2ccc3ncnc(Nc4ccc(F)c(Cl)c4)c3c2)cs1 | 0.38 | 1.92 | 7.95 | 0.99 | 7.67 | 1.05 | 5.15 | 0.64 | 4.51 | 2.86
21 | Cc1cccc(-c2n[nH]cc2-c2ccc3ncccc3n2)n1 | 0.83 | 1.31 | 3.22 | 3 | 0.92 | 0.3 | 2.48 | -0.91 | -1.51 | -1.25
22 | NCc1ccc(-c2nc(-c3ccc(Cl)c(O)c3)c(-c3ccncc3)[nH]2)cc1 | 3.04 | 0.72 | 10.4 | 12.4 | 28.9 | 13.9 | 58.7 | 1.91 | 6.57 | -0.21
23 | CCn1c(-c2nonc2N)nc2cnc(Oc3cccc(NC(=O)c4ccc(OCCN5CCOCC5)cc4)c3)cc21 | -2.93 | 2.22 | 2.41 | 0.58 | 2.53 | 0.94 | 4.32 | -1.45 | -2.04 | 2.95
24 | COc1cc2c(cc1Nc1nc(N3CCc4ccccc43)c3cc[nH]c3n1)N(C(=O)CN(C)C)CC2 | 21.4 | 0.59 | 4.28 | -0.34 | 4.16 | 1.24 | 0.03 | 1.01 | 2.65 | 3.07
25 | CS(=O)(=O)Nc1ccc(N/C=C2\C(=O)Nc3ccccc32)cc1 | 4.47 | 0.62 | 18.2 | -1.58 | 0.63 | -4.62 | -2.23 | -1.06 | -0.9 | -9.22
26 | CCCN1CCC(Oc2cc(Nc3nc(Nc4cccc(F)c4C(N)=O)c4cc[nH]c4n3)c(OC)cc2Cl)CC1 | 6.29 | 0.32 | 4.43 | -3.07 | 0.44 | 2.81 | 14.8 | 0.06 | 0.8 | -0.02
27 | CCn1c(-c2nonc2N)nc2cncc(C(=O)N3CC[C@H](N)C3)c21 | -4.01 | 2.69 | 3.09 | 2.23 | 0.56 | 4.5 | 8.63 | -0.23 | -1.15 | 5.91
28 | [O-][S+]1CCN(Cc2ccc(-c3ccc4ncnc(Nc5ccc(OCc6ccccc6)c(F)c5)c4c3)o2)CC1 | -2.42 | 1.92 | 5.97 | 4.65 | 5.88 | 0.34 | 6.21 | 1.11 | 1.74 | 3.39
29 | CC(C)=Cc1cccc2c1/C(=N/Nc1ccc(S(N)(=O)=O)cc1)C(=O)N2 | 5.18 | 3.01 | 31.1 | -0.19 | 6.64 | 1.35 | -1.64 | 1.86 | 3.95 | 0.6
30 | NS(=O)(=O)c1ccc(N/N=C2\C(=O)Nc3ccc(C(=O)NCCc4c[nH]cn4)cc32)cc1 | 9.57 | 4.25 | 17.2 | -1.78 | 6.53 | 7.16 | 5.31 | 1.88 | 1.29 | 8.17
31 | COc1ccccc1Nc1ncc(-c2ccccc2)o1 | -5.15 | 4.5 | 5.8 | 4.01 | 6.53 | 2.03 | 6.6 | 0.53 | 3.39 | 2.72
32 | CCN1CCC(CC(=O)Nc2n[nH]c3nc(-c4cccs4)c(Br)cc23)CC1 | 2.24 | -1.4 | 0.14 | -3.73 | -1.1 | -3.07 | 0.94 | -1.38 | 0.05 | 
33 | COC(=O)Nc1nc2cc(Oc3ccc(NC(=O)Nc4cccc(C(=O)O)c4)cc3)ccc2[nH]1 | -0.32 | -1.59 | 0.01 | 0.22 | 0.47 | 0.95 | -0.37 | -1.95 | -2.57 | 2.42
